SARS PLP yeast: qHTS of Yeast-based Assay for SARS-CoV PLP. AID 485353, 2010. hit rate 0.19% among 330,000. S. cerevisiae expressing SARS-CoV PLpro, growth rescue. Potency, µM (titrated, usually from 32.9 µM), for the others: top-dose activity, positive = growth rescue, usual class: activators; calls by dose curve; further: 0% is about no effect; nearly all actives have a fitted effect of over 55% in size
Sm TGR block: qHTS Assay for the Inhibitors of Schistosoma Mansoni Peroxiredoxins. purified TGR, DTNB reduction, TNB absorbance 405 nm. Potency, µM (top dose mostly 114 µM), for inactives: top-dose activity change, negative = inhibition, most hits filed as inhibitors. hit rate 3% among 360,000. AID 485364, 2010; active means well fitted inhibition curve with a large enough effect; inconclusive means small, poorly fitted or top-dose-only effect; inactive means no such curve, though single readings can be large or run the other way; further: on the % scale 0 is the no-effect control and ±100 the full control effect; nearly all actives have a fitted effect of over 60% in size
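TGR 20 nM + NADPH 100 uM (dispensed conc.), cpd preinc 15 min RT; start with NADPH (500 uM addition) then DTNB (15 mM addition). Kinetic TNB absorbance, 405 nm filter. Four-parameter Hill fit across titration.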
The depositor's hits bear a star; ? = inconclusive; · = no result given; [ ] = dose if it differs, or a comment. Rows were chosen to be rich in hits. Some 3% of all compounds tested hit in one or more screens of this group. Potency means the concentration at half of the fitted maximal effect.

SMILES	SARS PLP yeast	Sm TGR block
Nc1nnc(SC2CC(=O)N(c3ccccc3)C2=O)s1 (centres undefined)	-34%	2.5µM*
COc1cccc2cc(C(=O)C3=C(O)C(=O)N(CCN(C)C)C3c3ccc(F)cc3)oc12 (centres undefined)	2%	-35%
Cc1ccc(CN2CCN(Cc3nc4ccccc4nc3C)CC2CCO)cc1 (centres undefined)	1%	32µM*
O=C1OC(Nc2ccc(F)c([N+](=O)[O-])c2)c2ccccc21 (centres undefined)	0%	-1%
COc1ccccc1N1CCN(S(=O)(=O)c2c(C)sc3ncn(CC(=O)Nc4ccc(C)cc4Br)c(=O)c23)CC1	·	1%
CC1=CC(c2ccccc2)n2nc(N3C(=O)CCC3=O)nc2N1 (centres undefined)	2%	53%
CC(=O)N1/C(=C/c2ccc(N(C)C)cc2)C(=O)c2ccccc21	-32%	28µM*
Cc1ccc(/C=C/S(=O)(=O)NCC(=O)OCC(=O)Nc2ccc(C(N)=O)cc2)cc1	-2%	-3%
CCCc1ccc(S(=O)(=O)N2CCC(c3nnc(-c4cccc(C)c4)o3)CC2)cc1	·	-1%
CC1=C(C)C(=O)C(CCCCC#CCCCC#CCO)=C(C)C1=O	6%	8.9µM*
CCOc1ccccc1-c1ccc(C(=O)NCc2ccccc2)o1	-25%	?
COc1ccc(S(=O)(=O)c2cn(C)c3cc(N4CCCCCC4)c(F)cc3c2=O)cc1	·	4%
CCn1cc(C(=O)N2CCN(c3cccc(C)c3)C(C)C2)c(=O)c2cc(S(=O)(=O)N3CCOCC3)ccc21 (centres undefined)	·	0%
Cc1ccc(S(=O)(=O)N2CCN(CCc3ccccc3)CC2)c(C)c1	0%	0%
COc1ccc(NC(=O)Cn2c(=O)n(-c3ccc(C)cc3)c(=O)c3c2c2cc(C)ccc2n3C)cc1	·	-3%
CCOC(=O)c1noc2ncn(CC(=O)Nc3ccc(C)c(F)c3)c(=O)c12	·	4%
Cn1c(N)c(C(=O)CCl)c(=O)n(C)c1=O	-7%	25µM*
COc1ccc(NC(=O)c2cc(S(=O)(=O)N3CCCCCC3)cn2C)cc1Cl	·	-117%
COc1cc(S(=O)(=O)NCCCN2CCOCC2)ccc1Cl	0%	-3%
COc1cc(NS(=O)(=O)c2ccc(NC(=S)NC(=O)C(C)(C)C)cc2)nc(OC)n1	2%	-31%
C=Cc1ccc(Cn2c(C(=O)O)c(CNCCc3ccco3)c3ccc(C)cc32)cc1	·	22µM*
CCOC(=O)c1ccccc1NC(=O)C1CC(=O)N(C(C)(C)C)C1 (centres undefined)	-4%	-14%
CC1CCc2nc3ncn(Cc4ccccc4F)c(=O)c3cc2C1 (centres undefined)	·	-1%
O=C(Cc1ccccc1)Nc1cccc(N2CCCC2)c1	0%	32µM*
Cc1[nH][nH]c(=O)c1C(c1ccc(N(C)C)c(Br)c1)c1c(C)[nH][nH]c1=O	-3%	-3%
SMILES	SARS PLP yeast	Sm TGR block
CCOC(=O)c1c(NC(=O)c2cc3nc(-c4ccc(OC)cc4)cc(C(F)(F)F)n3n2)sc2c1CCC(C)C2 (centres undefined)	·	-6%
Cc1cc(C)c2cc(CN(CC3CCCO3)C(=S)NCc3ccco3)c(=O)[nH]c2c1 (centres undefined)	1%	-28%[57.1 µM]
CCOC(=O)c1ccccc1NC(=O)CSc1nc2ncccc2[nH]1	·	1%
CCOC(=O)C1CCN(Cc2ccc(OC)c(OCc3ccccc3)c2)CC1	-3%	0%
CCC(c1nnc(SCc2nc3ccccc3s2)n1Cc1ccccc1)N(C)C (centres undefined)	1%	0%
CCCN(c1ccc(C(C)C)cc1)S(=O)(=O)c1ccc2c(c1)n(C)c(=O)c(=O)n2C	·	10%
CC(=O)c1cccc(NC(=S)NC2CCCCC2)c1	5%	-28%
Cc1c(Cl)cccc1-n1ncc(C(=O)NCCN2CCN(C)CC2)c1C1CCN(C(=O)OC(C)(C)C)CC1	·	3%
CCN(CC)c1ccc(S(=O)(=O)N2CCCCC2)cc1NC(=O)C1CCC1	-4%	50µM*
CCOC(=O)c1cnc2ccc(C(=O)OC)cc2c1NCCN1CCOCC1	3%	32µM*
CCOC(=O)COn1c(=O)c(-c2ccc(F)cc2)[n+]([O-])c2ccccc21	2%	89µM*
CCC(=O)N1CCN(c2ccccc2NC(=S)NC(=O)c2cccc([N+](=O)[O-])c2)CC1	0%	-28%
Nc1cccc2nsnc12	0%	35µM*
C=CCn1c(C)cc(C)c(C#N)c1=O	-1%	-1%
COc1ccccc1-c1nc2c(c(SCC(=O)Nc3ccccc3F)n1)Cc1c(CO)cnc(C)c1O2	·	-14%
CCOc1cc(/C=C2\C(=O)N(CCc3ccc(OC)c(OC)c3)C(C)=C2C(=O)OC)ccc1O	3%	20µM*
COc1ccc(NC(=O)Cn2nc(-c3ccccc3)c3cnc4ccc(C)cc4c32)cc1	·	-1%
COc1ccc(NC(=O)c2c(NC(=O)CNCc3ccco3)sc3c2CCC3)c(OC)c1	4%	-15%
COc1cc(Cl)c(C)cc1NC(=O)CCc1nc2cccnc2n1-c1ccccc1	·	-6%
CCN(CC)c1nc2cc(OC)ccc2cc1C#N	-2%	35µM*
COc1ccc(NS(=O)(=O)c2c(F)cc(F)c(Cl)c2F)cc1S(=O)(=O)N1CCCCC1	1%	0%
Cc1ccc2nc(NC(=S)NC(=O)c3ccc(OC(C)C)cc3)sc2c1	-41%	0.71µM*
COc1ccccc1C(=O)N1CCN(Cc2cc(=O)oc3cc(C)ccc23)CC1	·	-18%
Cc1nc(SCC(=O)N(C)Cc2ccco2)c2c(C)c(C)sc2n1	-5%	45µM*
CC(C)c1cc(-c2nc(-c3ccccc3)no2)n[nH]1	·	7%
SMILES	SARS PLP yeast	Sm TGR block
Cc1cccc(C(=O)OCc2cc(=O)n3ccsc3n2)c1	·	-1%
O=C(O)c1cc(NC(=S)NC(=O)C(c2ccccc2)c2ccccc2)ccc1Cl	0%	-24%[57.1 µM]
O=C(C1=C[C@H](c2ccccc2)C[C@H](OCc2ccc(CO)cc2)O1)N1CCN(Cc2ccccc2)CC1	-1%	28µM*
Cc1oc(-c2ccc(Cl)cc2)nc1Cn1c(=O)cc(C)c2c(C)nn(-c3ccccc3)c21	·	2%
COc1cc(CN2CCN(C(=O)CC(C)C)CC2)cc(OC)c1OC	7%	8%
O=C(O)c1cccc(Nc2ccc([N+](=O)[O-])c3nonc23)c1	0%	-28%
CC(OC(=O)CNS(=O)(=O)c1ccc(C#N)cc1)C(=O)Nc1cccc(C#N)c1 (centres undefined)	3%	2%
CCOc1ccccc1N1CSC2=C(C#N)C(c3c(OC)ccc4ccccc34)CC(=O)N2C1 (centres undefined)	4%	13µM*
Cn1c(=O)[nH]c(=O)c2c1nc(Br)n2C/C=N/NC(=O)c1ccccc1	0%	-9%
CCOc1ccccc1NC(=O)CSc1nnc(-c2ccco2)n1Cc1ccco1	3%	50µM*
Cc1ccc(C(=O)NC(N2CCCC2)C(Cl)(Cl)Cl)cc1 (centres undefined)	4%	35µM*
CC(=O)CCc1oc2ccc(C)cc2c1-c1ccc(C)o1	-2%	25µM*
Cc1ccc(SC[C@H](Cc2ccccc2)N2CCN(C)CCC2=O)cc1	1%	40µM*
CC(=O)c1sc(NC(=O)C=C(C)C)nc1C	-1%	2%
O=C(Cn1cc(S(=O)(=O)Cc2ccc(F)cc2)c2ccccc21)NCc1ccccc1Cl	·	7%
COc1ccc(CCNC(=O)c2cnc3sc(N4CCCC4)nn3c2=O)cc1OC	·	-1%
Cc1ccc(N2C(N)=C(C#N)C(c3cccnc3)C3=C2CCCC3=O)cc1 (centres undefined)	-5%	-19%
COc1ccc(-c2nnc(SCC(=O)NCc3ccco3)n2C)cc1	9%	45µM*
